# Screens from PubChem BioAssay.
# AmpC inh detg = qHTS Inhibitors of AmpC Beta-Lactamase (assay with detergent); P00811; AmpC hydrolysis of nitrocefin, absorbance 480 nm, 0.01% Triton; Potency, µM (doses to about 114 µM), without a hit: at the top dose activity change, negative = inhibition, usual class: inhibitors; hit rate 0.041% among 370,000; AID 485294, 2010;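 note: 0% = no-compound wells and -100% = no-enzyme wells; nearly all actives have a fitted effect of over 25% in size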
# Target sequence (P00811 whole entry, looked up): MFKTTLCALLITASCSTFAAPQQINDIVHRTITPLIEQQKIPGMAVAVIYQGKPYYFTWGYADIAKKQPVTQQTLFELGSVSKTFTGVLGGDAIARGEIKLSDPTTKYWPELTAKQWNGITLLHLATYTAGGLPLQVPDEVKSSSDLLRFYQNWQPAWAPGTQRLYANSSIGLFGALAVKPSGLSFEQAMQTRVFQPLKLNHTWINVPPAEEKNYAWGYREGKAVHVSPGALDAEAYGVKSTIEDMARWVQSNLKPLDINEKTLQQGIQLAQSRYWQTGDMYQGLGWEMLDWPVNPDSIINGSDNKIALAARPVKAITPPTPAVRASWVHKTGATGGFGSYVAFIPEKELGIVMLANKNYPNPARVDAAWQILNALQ
#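 AmpC (5.3 nM in the dispensed reagent) in 20 mM phosphate pH 7.0 with 0.01% (detergent screen) or 0.0001% Triton X-100 was preincubated with compounds for 15 min at room temperature. Nitrocefin was then added from an 800 uM solution, and hydrolysis was followed at 480 nm.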
# AmpC inh no detg = qHTS Inhibitors of AmpC Beta-Lactamase (assay without detergent); AID 485341, 2010; Potency, µM (top dose mostly 57.1 µM), for inactives: top-dose activity change, negative = inhibition, actives largely listed as inhibitors; P00811; AmpC nitrocefin hydrolysis, absorbance 480 nm, 0.0001% Triton; hit rate 0.52% among 330,000;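 note: plate controls were no compound for no effect and no enzyme for full effect; nearly all actives have a fitted effect of over 20% in size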
#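 20 mM phosphate pH 7.0 + 0.01% (detergent screen) or 0.0001% Triton X-100; 5.3 nM AmpC reagent; cpd preinc 15 min RT; nitrocefin (800 uM stock) to start; A480 q20 s × 4 min; Activity was normalised to no-enzyme and no-compound control wells.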
# Sm TGR inh = qHTS Assay for the Inhibitors of Schistosoma Mansoni Peroxiredoxins. purified TGR, DTNB reduction, TNB absorbance 405 nm. Potency, µM (titrated, usually from 114 µM), for inactives: at the highest dose activity change, negative = inhibition, hits mostly inhibitors. hit rate 3% among 360,000. AID 485364, 2010; note: nearly all actives have a fitted effect of over 60% in size
#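 First, TGR (20 nM dispensed) and NADPH were mixed with compound. Second, a 15 min room-temperature incubation followed. Third, further NADPH and then DTNB were added to start the reaction. Finally, TNB absorbance was monitored kinetically.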
# Starred values were filed as active, the others as inactive; ? = inconclusive; nt = no result shown. In the library only some 3.3% were active in any assay of this set; here they are far more common. Calls come from the whole dose curve; as a rule, active = well fitted curve in the direction sought with a large enough effect; inconclusive = small, poorly fitted or top-dose-only effect, or another doubt; inactive = no such curve, though single readings can be large; an effect the other way counts as inactive or inconclusive. Unless noted, % is set by controls: 0 for no effect and ±100 for the full control effect; potency is the fitted concentration of half-maximal effect.
SMILES,AmpC inh detg,AmpC inh no detg,Sm TGR inh
CC(C)[C@H](NC(=O)[C@@H]1CSC2c3ccccc3C(=O)N21)C(=O)NCc1ccco1 (stereo partly specified),-6.8%,-36.6%,44.7µM*
Clc1ccc(N=c2ssnc2Cl)cc1,-14.9%,-37.0%,?
CCc1ccccc1OCC(=O)Nc1cc(S(=O)(=O)N2CCOCC2)ccc1N1CCCCC1,-2.2%,20.9%,-4.5%
CC1CC(C)CN(C(=O)/C=C/c2ccc([N+](=O)[O-])s2)C1 (stereo unspecified),-2.0%,17.1%,12.6µM*
C/C(=N\NC(=O)c1ccc(NS(=O)(=O)c2cccs2)cc1)c1ccccc1,2.3%,-40.4%,0.4%
O=C(CCCSc1nc(-c2ccco2)cc(C(F)(F)F)n1)NCC1CCCO1 (stereo unspecified),-10.3%,129.8%,50.1µM*
Cc1cc(C)c(NC(=O)CCN2CCCCC2)c(C)c1,18.5%,nt,1.6%
CCOC(=O)CC1C(=O)NCCN1C(=O)c1cc2c(=O)n3ccccc3nc2s1 (stereo unspecified),-6.0%,-7.1%,-5.2%
CSc1ccc(CCNC(=O)Cn2nc(C)n3c(cc4sccc43)c2=O)cc1,18.8%,nt,2.3%
COC(=O)c1ccc(N=Nc2ccccc2)cc1,?,-9.3%,1.7%
COC(=O)C1(Cc2cc(-c3ccc(Cl)cc3)no2)CCN(C(=O)OC(C)(C)C)CC1,-13.1%,124.1%,15.5%
COc1cc(NC(=O)Cc2c(C(=O)O)c(C)cn2C)cc(OC)c1,-6.9%,nt,-7.0%
O=C(N/N=C/c1cccc2ccccc12)c1cc2ccccc2o1,-0.2%,-54.3%,1.9%
COc1ccccc1N1CCN(C(=O)CSc2nc(-c3ccco3)cc(C(F)(F)F)n2)CC1,-3.2%,133.6%,35.5µM*
Clc1ccc(-n2cnnn2)cc1,3.5%,-10.6%,4.0%
Cc1ccc(NC(=O)CSCc2cc(=O)n3cc(C)sc3n2)c(C)c1,-11.2%,16.2%,-15.5%
COc1ccc(C(=O)OCC(=O)NC2CC2)cc1F,nt,-15.3%,nt
Cc1ccc(C2NC(=O)c3c(sc(C)c3C)N2)c(O)c1 (stereo unspecified),?,-36.5%,25.1µM*
Cc1ccc(N(CC(=O)NCC2CCCO2)S(=O)(=O)c2ccccc2)c(C)c1 (stereo unspecified),-9.3%,25.9%,-1.7%
COc1ccc2c(c1)SCCC2=O,-3.0%,-10.9%,-3.2%
COc1ccc(Cl)cc1C(=O)NNC(=O)CN1C(=O)C2CC=CCC2C1=O (stereo unspecified),-4.5%,-19.0%,4.3%
CC(=O)Nc1ccc(-c2csc(-c3cccnc3)n2)cc1,5.5%,0.7%,-5.7%
Cc1ccc(S(=O)(=O)c2c(C)nn(-c3ccccc3)c2OC(=O)c2ccc(Br)o2)cc1,0.1%,-24.6%,-6.7%
CC(=O)CC(=O)NC1C2CC3CC(C2)CC1C3 (stereo unspecified),-7.7%,9.1%,?
Cc1ccc(S(=O)(=O)N2CCCC2CNC(=O)C(=O)NC2CC2)cc1 (stereo unspecified),?,-17.0%,-17.3%
SMILES,AmpC inh detg,AmpC inh no detg,Sm TGR inh
Cc1cc(=O)oc2cc(Oc3ccc([N+](=O)[O-])cc3[N+](=O)[O-])ccc12,-14.6%,-33.4%,50.1µM*
O=C(CCC(=O)c1cccs1)OCC(=O)c1ccc(F)cc1,nt,-50.1%,nt
Cc1ccc(-n2nc(CO)c(C(=O)NCc3cccs3)n2)cc1C,-4.0%,nt,-6.5%
C#CCn1cc(/C=N/NC(=O)c2cc3ccccc3o2)c2ccccc21,?,28.2µM*,0.6%
Cc1ccccc1NC1=C(Cl)C(=O)OC1OC(=O)c1ccco1 (stereo unspecified),?,-40.9%,-27.1%
CCOC(=O)C1=C(N)OC(CCl)=C(C#N)C1c1ccsc1 (stereo unspecified),3.5%,-13.3%,12.6µM*
CCOC(=O)c1ccc(OCC2c3cc(OC)c(OC)cc3CCN2C(=O)Cc2ccc(F)cc2)cc1 (stereo unspecified),-3.5%,nt,8.1%
O=C(Cc1coc2cc(O)ccc12)NNC(=O)c1ccc(Br)s1,nt,-38.9%,nt
Cc1ccc(NC(=O)COc2cccc(Oc3ccccc3)c2)cc1S(=O)(=O)N1CCOCC1,3.1%,-13.3%,2.2%
COC(=O)c1ccc(NC2=C(Cl)C(=O)OC2OC(=O)c2ccccc2)cc1 (stereo unspecified),10µM*,4.47µM*,?
COc1ccc(CNC(=O)c2sc3nc4n(c(=O)c3c2C)CCCCC4)cc1,-0.5%,nt,8.91µM*
Cc1cc(C(=O)N/N=C2\CC(=O)c3ccccc32)c(C)n1-c1ccccc1,-1.1%,-43.6%,-12.7%
COc1ccc2oc(=O)c(C(=O)N3CCN(C(=O)c4ccccc4)CC3)cc2c1,?,-1.1%,-7.7%
Clc1ccc(CNc2cc(-c3ccccc3)nc3nncn23)cc1,-4.0%,nt,-7.1%
Cc1nn(-c2ccccc2)c(Cl)c1/C=N/NC(N)=O,0.3%,-10.3%,3.9%
Cc1oc(/C=N/NC(=O)CN(c2ccccc2Br)S(C)(=O)=O)cc1Br,-4.3%,-30.4%,44.7µM*
O=C(CC(Nc1ccc(F)cc1)C(=O)OCC(=O)c1cccs1)c1ccccc1 (stereo unspecified),?,-30.4%,8.91µM*
Cc1cc(C)cc(NC(=O)/C=C/c2ccc([N+](=O)[O-])s2)c1,7.8%,-21.6%,-0.3%
O=c1c2ccccc2c(C=Nc2cccc(S(=O)(=O)NCc3ccco3)c2)c(O)n1-c1ccc(Cl)cn1,?,-8.3%,-13.5%
Cc1ccc(C(=O)n2nc(-c3ccco3)nc2NCc2cccs2)cc1,10.9%,nt,-6.3%
O=[N+]([O-])c1cc(/C=N/O)ccc1Oc1cccc(Cl)c1,3.4%,-28.9%,nt
Cc1ccsc1C(=O)Nc1cccc(-n2cnnn2)c1,-2.9%,-5.7%,7.0%
O=C1NC(=O)/C(=C\c2ccc(Br)o2)S1,2.3%,-25.2%,14.1µM*
C/C(=N\NC(N)=S)c1ccc2c(c1)OCCO2,-5.2%,-24.7%,-10.2%
Cc1ccc(/C=N/Nc2cccc3cccnc23)c(O)c1,0.2%,-36.5%,31.6µM*
SMILES,AmpC inh detg,AmpC inh no detg,Sm TGR inh
COc1cccc(NC2=C(Cl)C(=O)OC2OC(=O)c2ccco2)c1 (stereo unspecified),-1.0%,-37.9%,7.94µM*
CC(=O)COc1nc2c(c(-c3ccco3)c1C#N)CCc1ccccc1-2,-12.7%,-35.6%,44.7µM*
CCc1ccc(C(=O)c2cnc3ccc(F)cc3c2S(=O)(=O)c2ccccc2)cc1,-2.6%,nt,-15.8%
Cc1ccc(C)c(N2CCN(C(=O)c3cc(S(=O)(=O)N4CCOCC4)ccc3F)CC2)c1,?,-10.0%,-10.7%
COc1ccccc1NC1=C(Cl)C(=O)OC1OC(=O)c1ccco1 (stereo unspecified),1.1%,-19.2%,?
CCOc1ccc(N2C(=O)CC(Sc3ccccc3C(=O)O)C2=O)c([N+](=O)[O-])c1 (stereo unspecified),-8.1%,-22.9%,17.8µM*
